Screening results as filed in PubChem.
Only some compounds are listed: those with a hit (about 2.5% of all), similar ones and a draw of the others.
rTrxR1 inhibitor – qHTS Assay for Inhibitors of Mammalian Selenoprotein Thioredoxin Reductase 1 (TrxR1): qHTS; Potency, µM (doses to about 114 µM), without a hit: top-dose activity change, negative = inhibition, usual class: inhibitors; AID 588453, 2011; recombinant rTrxR1, NADPH fluorescence consumption, selenite substrate; 390,000 tested, 1% active; Thioredoxin reductase 1, cytoplasmic (Rattus norvegicus), O89049; note: potency is the fitted concentration of half-maximal effect; % is set by controls: 0 for no effect and ±100 for the full control effect; nearly all actives have a fitted effect of over 65% in size
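Rat TrxR1 (90 nM in the dispensed reagent) was pre-reduced with 400 uM NADPH for 5 min at room temperature, then incubated with compound for 15 min. After 400 uM selenite was added, NADPH fluorescence (Ex 340/Em 450 nm) was followed for 8 min.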
ClpP mod – qHTS Assay for Activators of ClpP; Potency, µM (highest dose often 57.5 µM), without a hit: at the top dose activity change, negative = active; 340,000 tested, 1.9% active; AID 651965, 2013; purified B. subtilis ClpP, FRET peptide cleavage, 20 min; ATP-dependent Clp protease proteolytic subunit (Bacillus subtilis (strain 168)), P80244; active = well fitted falling curve with a large enough effect; inconclusive = small, poorly fitted or top-dose-only effect; inactive = no such curve, though single readings can be large or run the other way; note: potency is the fitted concentration of half-maximal effect; the source files actives as falling curves though it sought activators and does not explain the sign; nearly all actives have a fitted effect of over 65% in size
Target sequence (P80244 whole entry, looked up): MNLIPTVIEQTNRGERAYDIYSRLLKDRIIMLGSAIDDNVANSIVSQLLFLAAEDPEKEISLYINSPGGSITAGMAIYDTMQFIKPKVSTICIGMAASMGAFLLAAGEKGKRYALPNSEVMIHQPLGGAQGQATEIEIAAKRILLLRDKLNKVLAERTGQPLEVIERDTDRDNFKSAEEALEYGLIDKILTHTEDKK
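Buffer: 100 mM Tris/HCl pH8, 100 mM KCl, 0.05% low protease BSA, 2.5% glycerol, 0.01% Tween-20. ClpP 10 microg/mL final; 20 min RT; delta FRET normalized to ADEP and DMSO controls.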
Apoferritin bind – qHTS Assay for Identification of Novel General Anesthetics. 350,000 tested, 0.074% active. AID 485281, 2010. Potency, µM (titrated, usually from 77.5 µM), for the others: at the highest dose activity change, negative = displacement, actives largely listed as inhibitors. apoferritin/1-aminoanthracene competitive binding, fluorescence. Ferritin light chain (Equus caballus), P02791; note: potency is the fitted concentration of half-maximal effect; % is set by controls: 0 for no effect and ±100 for the full control effect; nearly all actives have a fitted effect of over 20% in size
Target sequence (P02791 2-175 limits assumed): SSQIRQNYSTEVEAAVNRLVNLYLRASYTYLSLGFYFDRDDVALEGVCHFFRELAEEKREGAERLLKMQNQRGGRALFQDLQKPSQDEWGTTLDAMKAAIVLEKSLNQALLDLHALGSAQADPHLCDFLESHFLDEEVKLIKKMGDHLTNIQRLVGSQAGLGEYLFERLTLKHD
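10 uM apoferritin + 50% sat. 1-AMA, PBS; cpd 10 min RT; Ex380/Em535 endpoint; normalized to free probe vs complex; 4-param Hill fit; propofol titration as pos. ctrl.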
miR-21 act – qHTS Assay for Modulators of miRNAs and/orActivators of miR-21 | HeLa miR-21 FLuc reporter, luciferase, 48 h | Potency, µM (series often up to 38.3 µM), without a hit: at the top dose activity change, positive = activation, actives largely listed as activators | 340,000 tested, under 10 active;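 note: % of control where 0% means no effect; miR-21 action dims this reporter so a rising signal means less miR-21 action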
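Compounds were titrated across several concentrations (up to approximately 40 uM) and incubated 48 hours with HeLa miR-21-FLuc reporter cells (miR-21 target sequence downstream of FLuc, endogenous miR-21). Readout was firefly luciferase luminescence after lytic detection reagent.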
TrxR1 substrate – qHTS Assay for Substrates of Mammalian Selenoprotein Thioredoxin Reductase 1 (TrxR1): qHTS | Thioredoxin reductase 1, cytoplasmic (Rattus norvegicus), O89049 | purified TrxR1 substrate turnover, NADPH consumption readout | Potency, µM (top dose mostly 114 µM), for inactives: at the top dose activity change, negative = substrate turnover | 390,000 tested, 0.01% active | AID 588456, 2011; note: potency is the fitted concentration of half-maximal effect; % is set by controls: 0 for no effect and ±100 for the full control effect; nearly all actives have a fitted effect of over 50% in size
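Rat TrxR1, dispensed at 90 nM, was prereduced with 400 uM NADPH (final) for 5 min at ~22 deg C, then incubated with compound 15 min before 400 uM selenite. A first-read NADPH fluorescence drop versus no-compound background flagged substrates.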
* hit, by the source's call; ? = inconclusive; · = no result shown; [ ] = dose if it differs, or a comment. Unless noted, calls come from the whole dose curve; as a rule, active = well fitted curve in the direction sought with a large enough effect; inconclusive = small, poorly fitted or top-dose-only effect, or another doubt; inactive = no such curve, though single readings can be large; an effect the other way counts as inactive or inconclusive.

SMILES	rTrxR1 inhibitor	ClpP mod	Apoferritin bind	miR-21 act	TrxR1 substrate
Cc1ccc(NC(=O)Cn2c(=O)n(Cc3ccc4c(c3)OCO4)c(=O)c3ccccc32)cc1	4.5%	7.7%	-2.2%	-1.2%	-2.1%
COc1ccc(CCN2CC(O)=C(c3nc(C)cs3)C2=N)cc1OC	25.2%[57.1 µM]	0.2%	-13.2%	-5.2%	7.2%[57.1 µM]
Cc1cc(C(=O)c2ccc(Cl)cc2)c(NC(=O)CCl)s1	3.98µM*	-3.3%	-6.4%	-0.1%	13.3%[57.1 µM]
Cc1ccc(C)c(NC(=O)Cn2cc(C(=O)C3CCCCC3)c3ccccc32)c1	18.9%	-1.0%	5.9%	16.1%	5.3%
Cc1ccc(NC(=O)CSc2nc3ccccc3nc2Cc2ccccc2)c(C)c1	10.2%[57.1 µM]	-2.2%	2.4%	13.2%	0.9%[57.1 µM]
COc1cccc(CNC(=O)CCc2c(C)nc3c4c(C)cc(C)nc4nn3c2C)c1	-7.7%	4.8%	-0.7%	4.3%	63.6%
COc1ccc(CNCc2c(C(=O)O)c(C)n(Cc3ccccc3C)c2C)c(OC)c1	-3.7%	-4.6%	52.6%	0.4%	-5.9%
c1ccc(-c2cnc(CSc3nnc4ccccn34)o2)cc1	?	-9.9%	-7.1%	-33.7%	15.7%
Cc1ccc2nc(-c3ccsc3)c(Nc3ccc(Cl)cc3)n2c1	5.0%	?	-11.4%	-14.1%	4.6%
COc1ccccc1NC(=S)NCc1cccs1	-14.3%	12.6µM*	-4.2%	-1.2%	-3.8%
OC(c1ccccc1)c1nc2ccccc2[nH]1 (configuration not stated)	24.2%[57.1 µM]	15.8µM*	-7.9%	-3.0%	14.3%[57.1 µM]
CC[C@]1(c2ccccc2)C(=O)N(C(=O)OC)N1C(=O)OC	?	-2.2%	-2.4%	-0.3%	2.8%
CCOc1cc(-n2cnnn2)c(OCC)cc1NC(=O)c1cnccn1	13.2%	-1.6%	-12.0%	0.2%	5.3%
CCCCc1ccc(S(=O)(=O)N/N=C(/C)c2ccncc2)cc1	-6.8%	31.6µM*	-18.7%	13.6%	-3.9%
CCCCC1CCC(C(=O)N2CC(=O)Nc3ccc(Br)cc3C2c2ccc(F)cc2)CC1 (configuration not stated)	6.9%	-1.8%	31.2%	?	-7.4%
CCOc1ccc(-c2cc(NC(=O)Nc3ccccc3Cl)c(C(=O)OC)s2)cc1	4.8%	14.1µM*	-4.3%	-62.9%	30.2%
CCOC(=O)C1(Cc2cccc(Cl)c2)CCCN(C(=O)c2cnn(CC)c2)C1 (configuration not stated)	-13.9%	31.6µM*	-9.6%	-17.8%	-11.1%
Cn1c(C(=O)NCc2ccco2)cc2c(=O)[nH]c3ccccc3c21	16.8%	28.2µM*	-8.4%	-18.4%	30.2%
O=C(c1ccccc1NS(=O)(=O)c1ccc(Br)s1)N1CCCC1	-22.9%[57.1 µM]	15.8µM*	4.6%	2.0%	-6.1%[57.1 µM]
COc1ccc(-c2ccc(N(C)C)cc2)cc1C1C2C=CCC(C)C2C(=O)N1Cc1ccccc1 (configuration not stated)	-2.2%	·	-3.9%	·	8.6%
CSc1ccccc1NC(=O)C1=CC(c2ccc3c(c2)OCO3)=NS(=O)(=O)N1C	8.4%	-2.2%	4.4%	3.8%	-3.7%
COc1ccc(OCC(=O)Nc2ccccc2C(=O)OCc2cc(=O)n3nc(C)sc3n2)cc1	11.8%[57.1 µM]	?	9.7%	-0.5%	4.2%[57.1 µM]
COc1ccc(CNC(=O)Cn2ncc3c4ccccc4n(Cc4cccc(Cl)c4)c3c2=O)cc1	-9.4%	-13.2%	-2.1%	-0.4%	-4.4%
CC[C@]1(c2cccc(C)c2)C(=O)N(C(=O)OC)N1C(=O)OC	1.58µM*	1.5%	-9.8%	1.2%	5.3%[57.1 µM]
Cc1sc(NC(=O)c2ccco2)c(C(c2cccnc2)N2CCN(C)CC2)c1C (configuration not stated)	?	-4.3%	-9.2%	0.0%	12.3%[57.1 µM]
SMILES	rTrxR1 inhibitor	ClpP mod	Apoferritin bind	miR-21 act	TrxR1 substrate
COc1ccc(OC)c(NC(=O)C2Cc3ccccc3CN2S(=O)(=O)c2ccc(F)cc2)c1 (configuration not stated)	13.6%	-0.6%	44.2%	-4.2%	2.1%
Cc1ccccc1-n1nnnc1SCc1ncc(-c2ccccc2)o1	-51.0%	31.6µM*	70.2%	-14.3%	-9.5%[57.1 µM]
O=C1CCCN1CCC1CCN(C2CC(=O)N(Cc3ccc(N4CCCC4=O)cc3)C2=O)CC1 (configuration not stated)	-8.5%	1.4%	-5.4%	-2.6%	-7.8%
CCOc1cc(S(=O)(=O)N2CCC(Cc3ccccc3)CC2)c(OCC)cc1-n1cnnn1	35.3%	14.1µM*	4.8%	12.6%	20.7%
O=C(NC(=S)NNS(=O)(=O)c1ccccc1)c1cccnc1	25.1µM*	·	-2.6%	-3.3%	-3.7%[57.1 µM]
CCCn1c(SCN2C(=O)c3ccccc3C2=O)nc2cc(Cl)ccc2c1=O	15.9%	25.1µM*	5.0%	-3.3%	6.4%
O=C(c1ccc2c(c1)OCCO2)N(Cc1cccnc1)c1nc2c(F)cccc2s1	9.9%[57.1 µM]	-3.8%	-1.5%	12.9%	-3.0%[57.1 µM]
CCC(=O)Nc1cccc(-c2cn3ccccc3n2)c1	-16.4%	10µM*	-1.0%	-42.9%	56.6%
O=C(NNS(=O)(=O)c1ccccc1)c1ccc([N+](=O)[O-])cc1	19.0%	0.9%	-8.7%	2.5%	5.6%
CC(=O)c1ccc(OCc2cc(C(=O)N(C)C(C)c3ccon3)no2)cc1 (configuration not stated)	?	11.9%	·	·	-9.1%
Cc1ccc(/C=C2/C(=O)ON=C2c2ccccc2)o1	3.98µM*	-4.1%	7.7%	-18.1%	-6.1%
COC(=O)C1=CN(C(C)C)C=C(C(=O)OC)C1c1cc(Br)c(OC)c(OC)c1	38.0%	6.31µM*	499.5%	-3.8%	482.3%
CCOC(=O)COn1c(=O)c(-c2ccco2)[n+]([O-])c2ccccc21	8.91µM*	-1.6%	-2.7%	0.2%	8.1%
O=C1ON=C(c2ccccc2)/C1=C\c1ccco1	-5.6%	-0.3%	5.7%	4.1%	1.8%
CCCN(CCC)CCCNC(=O)c1cc2c(=O)[nH]c3ccccc3c2n1C	15.3%	4.6%	-12.5%	-3.1%	16.7%
O=C(Nc1ccc2nc(-c3ccco3)c(-c3ccco3)nc2c1)N1CCN(c2ccccn2)CC1	1.41µM*	-10.6%	-14.4%	4.4%	-11.7%
O=C1CCCN1CCC1CCN(C2CC(=O)N(c3ccc(Cl)cc3)C2=O)CC1 (configuration not stated)	39.8µM*	1.5%	-10.1%	-1.7%	1.9%
COc1ccccc1-c1cc2ccccc2[nH]1	49.0%	39.8µM*	?	-58.2%	123.2%
CCN(CC)S(=O)(=O)c1ccc(NC(=O)[C@H](CSCc2ccccc2)N2Cc3ccccc3C2=O)cc1	4.4%	-0.8%	106.8%	3.4%	-6.2%
